Reference: PubChem BioAssay AID2320 (National Center for Advancing Translational Sciences (NCATS), 2010)
Results filed as inconclusive are left out. A number with no mark means an inactive call. Active and inactive are the calls of the source. The call rests on the fitted dose curve.

Experiment: A qHTS for Small Molecule Inhibitors of Shiga Toxin (Confirmatory); further: nearly all actives have a fitted effect of over 75% in size; on activity, positive = inhibition of toxin: 0% is about no effect
Conditions: Cell-based Shiga toxin protection reporter assay; series mostly up to 38.3 µM; activity, positive = inhibition of toxin: at the top concentration
Potency means the concentration at half of the fitted maximal effect.

| Structure (SMILES) | activity, positive = inhibition of toxin [%] | Potency |
| --- | --- | --- |
| O=C(NCCC1=CCCCC1)C1CCN(S(=O)(=O)c2cccc3cccnc23)CC1 | 27 |  |
| CCC(=O)N1CCN(c2ccccc2NC(=O)c2ccc([N+](=O)[O-])o2)CC1 |  | 4000 nM (active) |
| CCOC(=O)C1(CCCc2ccccc2)CCN(C(=O)CCn2cncn2)CC1 | 14.8 |  |
| OC1C[N+]2(CCCCC2)C1 | -28.4 |  |
| CCOC(=O)c1c(C)[nH]c(C2=NNC(=NC3CC3)SC2)c1C |  | 44.9 nM (active) |
| CCc1ccc(C(=O)c2oc3nc(C)cc(C)c3c2N)cc1 |  | 5040 nM (active) |
| CC(=O)c1cccc(NC(=O)c2ccc(NC(=O)CCS(=O)(=O)c3cccs3)cc2)c1 | 9.11 |  |
| CC(=O)c1ccc(-c2cccc([C@H]3[C@@H]4C=CC[C@@H](C)[C@@H]4C(=O)N3Cc3ccccc3)c2)cc1 | -17 |  |
| CCOC(=O)N1CCN(S(=O)(=O)c2ccc(C(=O)NNc3nc4c(C)cc(C)cc4s3)cc2)CC1 |  | 40 nM (active) |
| CCC(C)C1C(C#N)=C(N)OC2=C1C(=O)CC(C)(C)C2 (stereo unspecified) | 15.3 |  |
| Cc1ccc(CSc2nnc(CCCCCNC(=O)OC(C)(C)C)o2)cc1 | 6.27 |  |
| CSc1ccc(/C=C/C(=O)N2CCN(c3ccccn3)CC2)cc1 | -0.0265 |  |
| Cc1ccc(C(=O)CSc2nnnn2C(C)C)c(C)c1 |  | 449 nM (active) |
| Cc1cnc(NC(=O)c2c(Cl)cnn2C)s1 | 24.6 |  |
| O=C(NCCCO)/C(=C\c1ccco1)NC(=O)c1ccco1 | 21.2 |  |
| Cc1nnc(NC(=O)C2COc3ccccc3O2)s1 (stereo unspecified) |  | 14200 nM (active) |
| Cc1ccc(-c2csc(NC(=O)c3ccc(C)o3)n2)cc1 |  | 31.8 nM (active) |
| CCCCC1(C)Nc2ccccc2-c2nc3ccccc3n21 (stereo unspecified) |  | 12600 nM (active) |
| O=S(=O)(c1ccsc1)N1CC=C(c2ccccc2)CC1 |  | 2830 nM (active) |
| NC(=O)[C@@H]1CCCN1C(=O)c1ccc2nc(Cc3cccc(Cl)c3)oc2c1 | -4.22 |  |
| O=C1NC(=Nc2ccc(O)cc2)S/C1=C\C=C\c1ccco1 |  | 634 nM (active) |
